From PubChem BioAssay
gsp ag: activates gsp, the McCune-Albright syndrome mutation; Potency, µM (series often up to 76.9 µM), inactives show top-dose activation (cAMP increase), most hits filed as activators; gsp mutant cells, cAMP HTRF, 30 min; 340,000 tested, 0.13% active; active = well fitted activation curve with a large enough effect; inconclusive = small, poorly fitted or top-dose-only effect, or another doubt; inactive = no such curve, though single readings can be large or run the other way; cell line not stated here;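 also: phosphodiesterase inhibitor Ro 20-1724 added with compounds to block cAMP breakdown; potency is read from the fitted curve at half-maximal effect; nearly all actives have a fitted effect of over 60% in size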
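Cells in DMEM/10% FBS with G418 were pretreated with compounds in DMSO plus […] (300 uM stock) for 30 min at 37C. cAMP was measured by HTRF (cAMP-d2 plus anti-cAMP antibody-K) after 30 min at room temperature.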
RXFP1 ag: activates the human relaxin receptor RXFP1; HEK293T-RXFP1 cAMP TR-FRET, 30 min; response scale: percent of porcine relaxin response, buffer zero; AID 2676; 370,000 tested, 0.3% active; Q9HBX9; Potency, µM (doses to about 57.5 µM), without a hit: at the top dose activation, most hits filed as activators; active = well fitted activation curve with a large enough effect; inconclusive = small, poorly fitted or top-dose-only effect; also: potency is read from the fitted curve at half-maximal effect; % is scaled to controls: 0 for no effect and ±100 for the full control effect; nearly all actives have a fitted effect of over 60% in size
Target sequence (Q9HBX9 whole entry, looked up): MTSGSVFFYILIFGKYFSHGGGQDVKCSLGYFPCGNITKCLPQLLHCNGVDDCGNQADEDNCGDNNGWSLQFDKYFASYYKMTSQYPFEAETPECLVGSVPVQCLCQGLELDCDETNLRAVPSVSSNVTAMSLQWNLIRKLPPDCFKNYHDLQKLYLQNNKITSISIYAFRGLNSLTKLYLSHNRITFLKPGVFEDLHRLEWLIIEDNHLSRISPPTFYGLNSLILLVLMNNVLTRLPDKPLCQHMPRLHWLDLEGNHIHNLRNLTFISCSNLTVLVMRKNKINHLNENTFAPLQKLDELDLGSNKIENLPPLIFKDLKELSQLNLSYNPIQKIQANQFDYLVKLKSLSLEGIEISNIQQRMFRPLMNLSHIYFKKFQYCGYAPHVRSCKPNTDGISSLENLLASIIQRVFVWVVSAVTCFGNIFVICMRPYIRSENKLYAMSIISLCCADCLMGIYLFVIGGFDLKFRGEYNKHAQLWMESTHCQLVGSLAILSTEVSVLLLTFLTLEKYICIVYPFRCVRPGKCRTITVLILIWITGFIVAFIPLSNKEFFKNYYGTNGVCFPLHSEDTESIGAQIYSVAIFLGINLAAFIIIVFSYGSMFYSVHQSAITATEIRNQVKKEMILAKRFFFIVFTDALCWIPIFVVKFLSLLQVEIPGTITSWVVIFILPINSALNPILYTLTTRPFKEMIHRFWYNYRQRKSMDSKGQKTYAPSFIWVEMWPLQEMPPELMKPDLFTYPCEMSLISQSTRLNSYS
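cAMP rise read by TR-FRET after 30 min, 37C compound exposure (up to 58 uM) in RXFP1-transfected HEK293 cells with Ro 20174 present. EC50 from Hill-equation fits, with 29 nM porcine relaxin as 100% and buffer as basal.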
RXFP1 antag: antagonists of human relaxin receptor RXFP1; 350,000 tested, 0.59% active; activity change, negative = inhibition, % at 57.5 µM; HEK293-RXFP1, relaxin-stimulated cAMP HTRF, 30 min; active compounds read low; Q9HBX9;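 active = activity change of -60% or lower, but not beyond a set lower limit; inconclusive = change between -60% and -40%, or beyond the set limit; inactive = change above -40%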; also: % is scaled to controls: 0 for no effect and ±100 for the full control effect
Giardia killer: Giardia lamblia killing; 340,000 tested, 0.15% active; activity change, % at 7.66 µM, hits read low; Giardia lamblia trophozoite viability; in the data active = activity change below about -80%; inconclusive = between about -30% and that limit;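 also: parasites exposed to compound for two days anaerobically before the ATP read; % is scaled to controls: 0 for no effect and ±100 for the full control effect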
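Trophozoites 100 cells/well + cpd; 48 hrs, 37 deg C, anaerobic. ATPLite 1-Step added, 15-30 min RT, luminescence read (ATP-based viability).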
gsp antag: antagonizes gsp, the McCune-Albright syndrome mutation; gsp-mutant cells, cAMP HTRF, 30 min; Potency, µM (highest dose often 76.9 µM), inactives show at the highest dose activity change, negative = inhibition, usual class: inhibitors; 340,000 tested, 0.4% active; calls by dose curve; cell line not stated here;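 also: intracellular cAMP measured with PDE inhibitor Ro 20-1724 present during compound exposure; potency is read from the fitted curve at half-maximal effect; % is scaled to controls: 0 for no effect and ±100 for the full control effect; nearly all actives have a fitted effect of over 65% in size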
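HTRF cAMP read-out (cAMP-d2 plus anti-cAMP antibody-K in lysis buffer, 30 min RT). Before lysis, cells are exposed to compounds with […] for 30 min at 37C in DPBS containing Ca/Mg, BSA and Tween 20.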
FBPA coupling cs: inhibits coupling enzyme system, counter-screen for aldolase hits | coupling enzyme system counterscreen, AmpLite Red fluorescence | activity change, negative = inhibition, % at 58.2 µM, hits read low | 290,000 tested, 0.67% active | AID 2472; in the data active = activity change below about -30%; also: % is scaled to controls: 0 for no effect and ±100 for the full control effect
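Compounds tested against the coupling enzymes alone at 57.5 uM final; readout was AmpLite Red fluorescence (525/598 nm) after 20 min at RT.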
The depositor's hits bear a star; ? = inconclusive; / = not tested or not shown; ! = not active in a repeat; [ ] = remark or other dose. Only some compounds are listed: those with a hit (about 1.6% of all), similar ones and a draw of the others.

SMILES | gsp ag | RXFP1 ag | RXFP1 antag | Giardia killer | gsp antag | FBPA coupling cs
CCCOC(=O)c1ccc(-c2c(C)noc2-c2ccc(OC)cc2O)o1 | 5.1% | 0.0% | -19.4 | 42.6 | 31.6µM* | -0.2
CC1(C#CC[N+]2(C)CCCCC2)CCC2C(O1)c1ccccc1OC2(C)C (stereo not given) | ? | -0.3% | -6.5 | -6.0 | 9.2% | -2.6
Cc1nc(SCc2ccc(Cl)cc2)c(C#N)c(C)c1Cl | / | -2.6% | / | / | / | /
CC1(C)CC(C(CC(=O)N2CCCC2)Cc2ccccc2)CCO1 (stereo not given) | -22.0% | 1.5% | 0.7 | 3.9 | 50.1µM* | -1.0
CCOC(=O)CCN1C(=O)[C@H]2[C@H]3[C@H](O)[C@H](O)C/C(=N/NC(=O)OCC)[C@@H]3CC[C@@H]2C1=O | / | / | / | / | / | 1.1
O=S(=O)(c1ccccc1)[C@@]1(c2ccc(Br)cc2)C[C@@H]2ON=C(c3cccc(Br)c3)[C@@H]2C1 | / | -0.1% | / | 6.8 | -7.4% | /
COC(=O)CCCC1=CC2=C(c3ccccc3)C(=O)C(C)(OC(=O)C3CCCC3)C(=O)C2=CN1CCN1CCOCC1 (stereo not given) | / | 0.0% | / | -3.5 | -13.0% | -34.8*!
CN(C)c1nc(=NCc2ccco2)ss1 | -0.9% | 0.0% | 14.5 | ? | -10.5% | -55.9*
O=C(Nc1ccc(N2CCN(C(=O)c3ccc(Cl)cc3)CC2)cc1)c1ccc([N+](=O)[O-])o1 | -1.2% | -1.1% | 2.5 | -86.8* | 4.9% | 0.6
CN(C)N1C(N)=C(C#N)C(c2cccs2)C2=C1CCCC2=O (stereo not given) | -19.7%[15.4 µM] | 1.0% | 8.0 | -0.7 | -12.5% | -18.8
COc1ccccc1C(=O)CSc1ccccn1 | -16.0%[15.4 µM] | 0.5% | -8.9 | -2.6 | 18.7% | 2.2
Cc1ccc(N=C2NC(=O)/C(=C/c3cccs3)S2)cc1C | ? | 0.0% | -76.7* | -15.1 | -30.0% | 0.2
Cc1[nH]c2ccccc2c1SCCNC(=O)c1ccc(Br)o1 | 5.8% | -2.1% | -82.0* | 6.9 | -18.7% | -4.2
O=C(c1cccn1-c1nnc(N2CCCCC2)s1)N1CCN(c2ccccc2)CC1 | / | 1.5% | -8.2 | / | / | /
COCC(C)N1C(=O)Cc2c1nc(N)c1c(N)nc(N3CCN(c4ccccc4F)CC3)c(C#N)c21 (stereo not given) | ? | 18.6% | -60.1* | 23.2 | -13.9% | -8.0
O=C(CSc1nnc(CNC(=O)c2ccc(F)cc2)o1)Nc1ccc2c(c1)OCCO2 | -16.5% | -0.3% | 0.8 | -16.1 | 9.9% | /
Cc1cccc(CS(=O)(=O)c2ncc(Cl)c(C(=O)NCc3ccccc3)n2)c1 | -42.2% | -0.8% | -62.2*! | 2.8 | -5.5% | /
C=CCn1c(=O)[nH]c2cc(C(=O)N3CC=C(c4ccccc4)CC3)ccc2c1=O | -19.6% | 1.2% | -72.3* | -8.5 | -24.6% | 0.5
COc1cc(OC)c(NC(=O)c2csc3c2CCC(C)C3)cc1Cl (stereo not given) | / | 1.4% | -13.6 | / | / | /
CN(CCCNC(=O)CSc1cc(=O)n(C)c2cc(Cl)ccc12)Cc1ccccc1 | 17.8µM* | 11.5% | 16.7 | 39.7 | 0.3% | 0.3
O=C(c1ccccc1)N1CCN(c2ncnc3c2cnn3-c2ccccc2)CC1 | -14.9% | 0.0% | -5.6 | 6.8 | ? | /
CCCCCn1c(N2CCCC2)nc2c1c(=O)n(C)c(=O)n2C | 6.6%[15.4 µM] | 8.5% | -21.3 | 18.0 | ? | 1.4
Cc1ccccc1-c1nnn(CC(=O)N(C)CC(=O)Nc2ccccc2C(F)(F)F)n1 | 6.5% | 1.3% | -13.3 | -1.9 | -5.9% | /
CC(=O)c1c(C)[nH]c(C(=O)OCC(=O)Nc2cccc(S(=O)(=O)N3CCCC3)c2)c1C | -71.1% | 0.7% | -1.9 | -1.1 | 31.6µM* | -0.8
O=[N+]([O-])c1ccc(N/N=C/c2sc(N3CCOCC3)nc2-c2ccccc2)c(S(=O)(=O)Nc2ccc(Cl)cc2)c1 | ? | 4.8% | -5.9 | 3.1 | -25.4% | -4.9
SMILES | gsp ag | RXFP1 ag | RXFP1 antag | Giardia killer | gsp antag | FBPA coupling cs
CCOC(=O)COc1cc(N2C(=O)CSCC2=O)c(Cl)cc1Cl | -31.5% | -3.0% | -22.7 | -7.0 | -7.2% | 3.3
O=C(CN1C(=O)CC(c2ccco2)Sc2ccccc21)NC1CCCCC1 (stereo not given) | 7.6% | -0.5% | / | -7.0 | 50.1µM* | 1.3
CC(=O)Nc1ccc(-c2csc(NC(=O)C3CC(=O)N(c4ccc5c(c4)OCCO5)C3)n2)cc1 (stereo not given) | -16.2% | 3.4% | -4.4 | -3.5 | -9.9% | -35.0*
O=S(=O)(c1ccc(S(=O)(=O)N2CCC(O)CC2)cc1)N1CCCC1 | 30.7% | -1.0% | -3.5 | -14.9 | 10.7% | 1.0
Cc1ccccc1C(=O)OCC(=O)Nc1cccc(S(=O)(=O)N2CCCCC2)c1 | -2.1% | / | -1.4 | / | / | /
CC(C)c1c(O)c(-c2cc3c(c(C(C)C)c2O)CCC2C(C)(C)CCC[C@@]32C)cc2c1CCC1C(C)(C)CCC[C@@]21C (stereo not given in full) | / | / | / | / | / | 13.2
O=c1cc(-c2ccc(O)cc2)oc2c(O)c(O)c(O)c(O)c12 | / | 5.3% | / | 3.2 | -10.5% | -66.3*
O=C(N/N=C/c1sc(N2CCOCC2)nc1-c1ccccc1)c1ccccc1Cl | -16.1%[15.4 µM] | 0.3% | 6.5 | -2.5 | -7.8% | -0.1
Cc1ccc(C)c(NC(=O)NCCN2CCCCC2)c1 | -7.6% | 0.6% | -77.0* | -19.4 | 4.7% | 1.9
Cc1ccc(CN2CC(C(=O)Nc3ccncc3)CC2=O)cc1 (stereo not given) | ? | 2.4% | -4.7 | 5.0 | 4.7% | /
Cc1ccc(CNC(=O)CCCc2nnc3n(C)c(=O)c4sccc4n23)cc1 | / | ? | 2.8 | / | / | /
O=[N+]([O-])c1ccc(Cl)c(S(=O)(=O)/N=C(/c2ccccc2)N2CCOCC2)c1 | ? | -1.2% | -60.8* | -20.4 | 3.0% | 1.5
COc1ccc(-c2nc(NC(=O)c3ccc(OCC(=O)N4CCOCC4)c(OC)c3)sc2C)cc1 | -16.5% | -0.8% | -1.9 | ? | 35.5µM* | 0.1
CCCCNC(=O)c1sc(=S)n2c1[nH]c(=O)c1ccccc12 | 18.6% | -0.9% | -17.8 | 18.0 | 25.1µM* | 7.5
O=C(C1CCCCC1)N1CC(=O)N2CCCc3ccccc3C2C1 (stereo not given) | / | / | -18.3 | / | / | /
COc1ccc(S(=O)(=O)Nc2cccc3cccnc23)cc1 | / | / | / | -1.2 | / | /
FC(F)(F)c1cccc(N2CCN(c3ncnc4c3nc3n4CCCC3)CC2)c1 | / | 0.8% | -1.4 | / | / | /
Cc1cc(C)c(OCCCCNCc2ccccc2)c(Cl)c1 | ? | 0.6% | -106.6* | 1.2 | 6.4% | -0.3
COc1cccc(CN2CCN(C3CSCCSC3)CC2CCO)c1 (stereo not given) | -6.2%[15.4 µM] | -1.0% | -8.2 | -1.0 | 8.5% | -32.3*
CCc1cccc(CC)c1NC(=O)C(CC)n1nc(C)n2c(cc3cc(C)ccc32)c1=O (stereo not given) | / | 25.7% | / | / | / | /
